According to PubChem BioAssay:
The other results are listed elsewhere or left out.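 Rule for the calls, unless noted: active = signal rise of 40% or more at 20 µM, treated as a fluorescence artifact; inactive = the rest.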

Assay: Apaf-1 inhibitors, single-dose retest, confirmation, biochemical, fluorescence, DEVD-Rh110, 20 µM (AID 504614;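 active = mean inhibition of at least 40% at 20 µM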;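 note: plate controls were DMSO wells for no effect and DEVD-CHO caspase inhibitor control wells for full effect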)
Details: reconstituted apoptosome, caspase-3 DEVD-Rh110 fluorescence; at 20 µM; hits give high values

inhibition, inactive:
CC1=NN(c2ccc(Cl)c(C(=O)O)c2)C(=O)/C1=C/c1ccc(-c2ccccc2[N+](=O)[O-])o1 16.8%
CC(=O)Nc1ccc(Nc2cc(C)nc(Nc3ccc(NC(C)=O)cc3)n2)cc1 10.4%
O=[N+]([O-])c1c(NCCO)cc(Sc2nc3ccccc3s2)c2nonc12 19.9%
c1ccc(CSc2nnc(-c3ccco3)c(-c3ccco3)n2)cc1 29.4%

Assay: Rh110 fluorescence interference by putative Apaf-1 inhibitors, confirmation, artefact control for Apaf-1 inhibitor project, biochemical, 20 µM (AID 504615)
Details: quenched caspase reaction, at 20 µM, hits give high values

Activation (fluorescence interference), inactive:
COc1ccccc1C1C(C#N)=C(N)Oc2c1c(-c1ccccc1)nn2-c1ccccc1 (centres undefined) 5.51%
Cc1cc2oc3ccc(NCCC4CCCN4C)cc3c(=O)c2cc1C (centres undefined) 4.87%
COc1ccc(N(CCC(=O)NCCc2ccccc2)S(=O)(=O)c2ccc(C)cc2C)cc1 3.62%
C[C@@H](CN1CCC[C@H]1CN1C(N)=NC[C@@H]1Cc1ccccc1)N1C[C@@H](Cc2ccccc2)N(CCCC2CCCC2)C1=N 7.13%
Cc1cc(N2CCCC2)ccc1NC(=O)COc1ccc(Cl)cc1 1.52%
Cc1ccsc1/C=N/NC(=O)Cc1cc(=O)[nH][nH]1 8.37%
NC(N)=NCCCc1cn(CC(=O)N2CCNCC2)nn1 -2.11%
C(=N/Nc1cc(N2CCOCC2)nc(N2CCOCC2)n1)/c1ccccc1 2.85%
CCN1C(=NCc2ccc(OC)cc2)N[C@@H](CCc2ccccc2)[C@H](C(=O)NCc2ccc(OC)cc2)[C@H]1C 7.82%
CCCCCCCCCCOC(=O)Cn1c(COc2ccc(C)cc2)[n+](C)c2ccccc21 25.8%
